From PubChem BioAssay
A selection: hits, their analogues and other compounds. The true share with any hit is near 4.7%.
D1 PAM – Potentiators of Human D1 Dopamine Receptor: qHTS | 360,000 tested, 0.036% active | HEK293 TREx D1 cells, calcium flux, dopamine EC20 potentiation | D(1A) dopamine receptor (Homo sapiens), P21728 | potentiation, % at 10 µM | AID 504651, 2011; in the data active = potentiation above about 30%
TRHR PAM – qHTS for Small Molecule Agonists and Allosteric Enhancers of Human TRH Receptor: Primary Screen for Enhancers | TRHR cells, fluo-8 calcium fluorescence, EC20 TRH enhancement | enhancement, % at 2 µM | 360,000 tested, 0.66% active | AID 493056, 2011; in the data active = enhancement above about 30%
Target sequence (P34981 whole entry, looked up): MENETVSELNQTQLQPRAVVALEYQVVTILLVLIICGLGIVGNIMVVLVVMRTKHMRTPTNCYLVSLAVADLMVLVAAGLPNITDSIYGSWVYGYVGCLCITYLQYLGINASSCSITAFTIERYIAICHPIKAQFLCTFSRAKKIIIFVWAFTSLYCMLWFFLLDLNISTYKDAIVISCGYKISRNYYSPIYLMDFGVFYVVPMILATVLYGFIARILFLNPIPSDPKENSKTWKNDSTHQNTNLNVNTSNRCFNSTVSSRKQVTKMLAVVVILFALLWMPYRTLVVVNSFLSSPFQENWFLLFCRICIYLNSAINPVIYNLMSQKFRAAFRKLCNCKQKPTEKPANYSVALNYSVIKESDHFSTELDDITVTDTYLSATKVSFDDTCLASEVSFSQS
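Enhancer read-out: after compound pinning and an initial kinetic agonist-mode read, an EC20 of TRH (10 nM final) was injected and fluo-8 calcium signal (Ex 480/Em 530) followed at 1 s/cycle for 100 cycles in TRHR-expressing cells.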
TRHR agonist – qHTS for Small Molecule Agonists and Allosteric Enhancers of Human TRH Receptor: Primary Screen for Agonists; Thyrotropin-releasing hormone receptor (Homo sapiens), P34981; TRHR cells, calcium flux fluo-8, FDSS agonist mode; 360,000 tested, 0.18% active; AID 493084, 2011; activation, % at 2 µM
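Fluo-8-loaded TRHR cells; 10 s baseline, compound added, kinetic Ca2+ fluorescence read 1/s, agonist mode.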
D1 agonist – Allosteric Agonists of the Human D1 Dopamine Receptor: qHTS | activation, % at 2 µM | 360,000 tested, 1% active | AID 504660, 2011 | D(1A) dopamine receptor (Homo sapiens), P21728 | HEK293 T-REx D1 cells, calcium flux, agonist mode
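Tetracycline-induced HEK293 TREx D1 cells, force-coupled to calcium signalling, were dye-loaded with a no-wash calcium kit. Compound was pin-added after a 10 s baseline. Fluorescence was read kinetically at 1 cycle/s for 180 s, with calcium rises flagged as agonism.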
D1 antagonist – Antagonist of Human D 1 Dopamine Receptor: qHTS | D(1A) dopamine receptor (Homo sapiens), P21728 | HEK293 TREx D1 cells, calcium flux, dopamine EC80; active compounds read low | 360,000 tested, 3.2% active | activity change, negative = inhibition, % at 10 µM; in the data active = activity change below about -30%
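Calcium flux readout: force-coupled, inducible Hek293 Trex D1 line, cells induced overnight at 30 C with tetracycline, dye-loaded 30–90 min at RT. Antagonism scored against EC80 dopamine challenge given 180 s after compound.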
Large screens that a line does not name were inactive; ! = not confirmed by another sample. Rule as the data show it, unless noted: active = activation above about 30%; inactive = the rest.

O=C(NCCN1CCCC1)c1ccc(Br)cc1	D1 PAM 31
COc1ccc(CN2COc3ccc4c(-c5ccccc5)cc(=O)oc4c3C2)cc1	none
CC(C)(O)C#Cc1ccc(CN2CCN(Cc3ccccc3)C(CCO)C2)s1 (configuration not stated)	none
CCN(CC)c1ccc2c(-c3ccc(S(=O)(=O)O)cc3S(=O)(=O)[O-])c3ccc(=[N+](CC)CC)cc-3oc2c1	D1 agonist 172
Cc1nnc(SCc2ccccc2)n(N)c1=O	none
CN(Cc1c(C(=O)N(C)Cc2ccccc2)nc2ccccn12)CC1Cc2ccccc2O1 (configuration not stated)	none
COc1ccc(OC)c(CN2CCC(CNC(=O)Nc3cccc(Cl)c3)CC2)c1	none
S=C(NCCc1ccccc1)NC1CC2CCC(C1)N2Cc1ccccc1 (configuration not stated)	D1 agonist 39, D1 antagonist -66
CC1CCN(c2ccc3c(c2)S(=O)(=O)c2cccc(C(=O)NCc4ccc(F)cc4)c2C3=O)CC1	TRHR agonist 78, D1 agonist 337
Cc1cccc(NC(=O)NC2CCCCCCC2)c1	D1 antagonist -34
CC(C)=CCN1CCN(Cc2ccc(C#CC(C)(C)O)s2)CC1CCO (configuration not stated)	D1 antagonist -37
CCCNC(=O)CSc1ccc(S(=O)(=O)N2CCCCC2)cn1	none
CCN(c1ccccc1)c1nnc(NC(=O)Nc2ccc(Br)cc2F)s1	none
CSC1=NCCN1S(=O)(=O)c1ccc(NC(C)=O)cc1	none
CCc1c(C)nc(N2CCN(c3ccc(F)cc3)CC2)[nH]c1=O	none
Cc1ccccc1Nc1nn2c(=O)c3ccc(C(=O)NCc4ccccc4)cc3nc2s1	none
CCCCNC(=O)/C(C#N)=C/c1ccc(F)cc1F	D1 antagonist -52
Cc1ccc(S(=O)(=O)N2CCN(C(=O)COC(=O)CCOc3cc(C)ccc3C)CC2)cc1	none
CNC(=O)c1cc(S(=O)(=O)N2CC(C)OC(C)C2)ccc1N1CCCCC1 (configuration not stated)	TRHR PAM 40.8
O=[S+]([O-])(c1ccc(-c2ccccc2)cc1)N1CCN([S+](=O)([O-])c2ccc3c(c2)OCCO3)CC1	none
COc1ccc(CNCCC(c2ccc3c(c2)OCO3)c2ccccc2OC)cc1 (configuration not stated)	D1 agonist 80
Cc1ccc2cc(CCNC(=O)c3cccc([N+](=O)[O-])c3)c(=O)[nH]c2c1	none
CCc1ccc(CN2CCC(C(=O)Nc3ccc(Oc4ccccc4)nc3)CC2)o1	D1 agonist 37
O=C(Nc1ccccc1)c1cccc(S(=O)(=O)Oc2ccc([N+](=O)[O-])cc2)c1	D1 antagonist -30.2
O=C(NCCc1ccc(Cl)cc1)c1ccc(CS(=O)(=O)Cc2ccccc2F)o1	none
Cc1ccc(C)c(-n2c(-c3ccc(Br)cc3)csc2=NC(=O)c2ccccc2F)c1	D1 antagonist -42.0
CC(=O)c1cccc(NC(=O)Cn2c(C)c3cnn(-c4ccccc4)c(=O)c3c2C)c1	none
CCOc1ccc(CCNC(=O)COC(=O)c2ccc(S(C)(=O)=O)cc2)cc1OCC	none
Cc1ccc2c(C)c(C(=O)N(C)C(C)c3ccon3)oc2c1C (configuration not stated)	D1 antagonist -39
OCC1(Cc2cccc(C(F)(F)F)c2)CCN(Cc2cc3ccccc3o2)CC1	none
CCN(CC)c1ccc2cc(-c3nc(-c4cccs4)no3)c(=O)oc2c1	TRHR agonist 124, D1 agonist 278
COc1ccc(S(=O)(=O)N(CC(=O)Nc2ccc(F)c(Cl)c2)c2ccc(C)cc2)cc1OC	none
Cc1cc2c(=O)[nH]c(Cc3ccccc3)nc2s1	D1 antagonist -41
COc1cc(NC(=O)CCn2nc(C)c(S(=O)(=O)N3CCCCC3)c2C)cc(OC)c1OC	none
O=C1CC(c2ccccc2)C(C(=O)Nc2ccccc2F)N1 (configuration not stated)	D1 antagonist -32
